Pf growth 48h = P. falciparum growth inhibition at 48 hours (one generation); Potency, µM (titrated, usually from 28.7 µM), usual class: inhibitors; P. falciparum luciferase growth in erythrocytes, 48 h; 310,000 tested, 5.9% active
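Luciferase-expressing P. falciparum in infected erythrocytes (2% hematocrit, 0.1% parasitemia final) in RPMI 1640/0.5% Albumax were exposed to compound for 48 hours at 37 C, 5% CO2; growth read as luminescence.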
Shiga inhibitor = Shiga toxin inhibition; AID 2315; Vero cells, Shiga toxin protein synthesis inhibition reporter; inhibition, % at 38.7 µM; 290,000 tested, 9.2% active; in the data active means inhibition mostly above about 28%, no sharp cut-off; inactive means mostly below about 43%
CHX counter = counter-screen for Shiga toxin inhibitors: cycloheximide protein synthesis inhibition; cell reporter, cycloheximide protein synthesis inhibition counterscreen; max response, %; 300,000 tested, 12% active; AID 2314; in the data active means max response mostly above about 13%, no sharp cut-off; inactive means mostly below about 14%; further: read at 38.3 µM for the half of the compounds with a filed dose
Pf growth 96h = P. falciparum growth inhibition at 96 hours; P. falciparum luciferase reporter growth, 96 h; Potency, µM (top dose mostly 28.7 µM), hits mostly inhibitors; 320,000 tested, 6.9% active
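Luminescence readout: decreased luciferase signal marks inhibited growth of reporter-expressing P. falciparum in infected red cells (2% hematocrit, 0.05% parasitemia final), exposed to compound two generations (96 h, 37 C, 5% CO2).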
Hits are given with their value; - = inactive; ? = inconclusive; . = no result shown; [ ] = another dose, or the depositor's remark. A selection: hits, their analogues and other compounds. The true share with any hit is near 21%. Unless noted, the call rests on the fitted dose curve; in most records, active means well fitted inhibition curve with a large enough effect; inconclusive means small, poorly fitted or top-dose-only effect, or another doubt; inactive means no such curve, though single readings can be large or run the other way.

SMILES	Pf growth 48h	Shiga inhibitor	CHX counter	Pf growth 96h
O=C1CCCC2=C1C(c1cccc(O)c1)c1c(ccc3ncccc13)N2 (configuration not stated)	-	-	-	-
C/C(=N\OCC(=O)OC(C)C(=O)Nc1ccc(C(N)=O)cc1)c1ccc2c(c1)OCO2 (configuration not stated)	-	-	-	-
Cc1ccc(S(=O)(=O)Nc2ccnc(-c3cccnc3)n2)cc1	-	-	-	-
O=C(NCc1ccccc1)C(c1ccc(F)cc1)N(Cc1ccc2c(c1)OCO2)C(=O)Cn1nnc(-c2cccs2)n1 (configuration not stated)	10µM	-	-	-
Cc1cc(C)n(-c2nnc(C)n2/N=C/c2ccccc2OCc2ccccc2Cl)n1	?	-	-	-
CCCOc1ccc(N2C(=O)CC(NCc3cccs3)C2=O)cc1 (configuration not stated)	-	-	-	5.2µM
COc1cccc(C(c2nnnn2Cc2ccccc2)N2CCN(C(=O)c3ccco3)CC2)c1OC (configuration not stated)	9.3µM	-	-	?
COc1ccc(CCNC(=O)c2ccc(Cl)c(S(=O)(=O)N(C)c3ccccc3)c2)cc1	?	-	-	10µM
Cc1cccc(C(=O)N2c3ccccc3C(=O)OC2c2ccc3c(c2)OCO3)c1 (configuration not stated)	-	-	21.4	-
Cc1ccc(Cn2nnc3c(=O)[nH]c(C4CCN(S(=O)(=O)c5ccccc5)CC4)nc32)cc1	-	-	-	-
COc1cc(/C=N/Nc2ccc3ccccc3c2)ccc1OC(=O)c1ccco1	?	41	29	?
Cn1cc(CCNC(=O)c2ccc3nc(Cc4ccccc4F)oc3c2)cn1	-	92	30	1.9µM
COc1ccc(CNc2nc(-c3cccnc3)nn2C(=O)c2cccs2)cc1	-	-	29	?
COc1ccc(N(CC(=O)NCc2ccc(C)cc2)S(=O)(=O)c2c(C)[nH]c(=O)[nH]c2=O)cc1	-	-	-	4.7µM
O=C(NNC(=O)c1ccco1)c1ccccc1	-	-	19	-
Cc1c(C(=O)N(C)c2ccc(Cl)cc2)cnn1-c1ccccc1	-	.	50	?
Cn1ccc2cc(NC(=O)Nc3cccnc3)ccc21	.	48.8	29.6	.
O=C1C(=O)N(CCCc2ccccc2)c2ccccc21	?	-	-	10µM
COc1ccccc1NS(=O)(=O)c1cccc(C(=O)NN=C2CCCC2)c1	-	-	-	-
COc1cccc(NC(=S)N2CCC(N(C)CC3CCCO3)CC2)c1 (configuration not stated)	-	-	-	?
Cc1ccc(C(=O)C2CCN(C(=S)NCCCOC(C)C)CC2)cc1	-	-	-	-
O=c1[nH]c(C2CCCN(S(=O)(=O)c3cccc(Cl)c3)C2)nc2c1nnn2Cc1ccc2c(c1)OCCO2 (configuration not stated)	?	-	-	-
Cc1ccccc1OCC(=O)Nc1cccc(Cl)c1C	-	-	-	-
COc1ccc(-c2c(C)nn3c(C)cc(C)nc23)cc1	-	-	-	-
Brc1cccc2sc(N3CCN(c4ccccc4)CC3)nc12	-	30	24	-
SMILES	Pf growth 48h	Shiga inhibitor	CHX counter	Pf growth 96h
O=C(c1ccc2oc(Cc3ccc(Cl)cc3)nc2c1)N1CC[C@H](O)C1	-	-	-	-
O=C1C(Nc2ccccc2)=C(NS(=O)(=O)c2ccccc2)C(=O)c2ccccc21	10µM	-	-	4.1µM
CSc1ncccc1C(=O)OCC(=O)N1CC(=O)Nc2ccccc21	-	.	.	-
Cn1c(CNc2nc(-c3ccccc3)cs2)nnc1SCC(=O)OC1CCCCC1	2.33µM	-	-	?
Cc1nc2cc(-c3ccccc3)[nH]n2c(=O)c1C	-	63	34	-
Nc1ccc2nc(CCCCCCCCc3nc4ccc(N)cc4[nH]3)[nH]c2c1	7.4µM	-	-	-
CCCOC(=O)c1ccccc1C(=O)OCCC	-	.	.	-
CC(C)COc1cccc(C(=O)NC(=S)NCc2cccnc2)c1	-	-	-	-
O=C(O)c1ccc(-n2c(-c3ccccc3)n[nH]c2=S)cc1	-	-	-	-
COc1ccc(Nc2ccnc3ccccc23)cc1	12µM	-	18	?
CCOC(=O)CSc1ccc(-c2nc3ccccc3[nH]2)cn1	-	-	-	.
CC(/C=C/c1ccccc1)=N/NC(=O)c1cccc(Br)c1	?	-	20	?
COc1ccc(-c2csc(-c3ccc(O)cc3)n2)cc1	-	73	52	-
Nc1c(Cl)ncnc1N/N=C/c1ccc2ccccc2n1	?	121	69	3.7µM
CCCCn1cc[n+](C)c1	.	-	-	.
CC1CCCN(c2ncnc3c2cnn3-c2ccc(Cl)cc2)C1 (configuration not stated)	-	60	62	-
CCCc1ccc(OCc2ccc(C(=O)NN)o2)c(OC)c1	-[0.00184 µM]	41	22	-
COc1ccc(C2(CCN)CC(C)N(C)CC2C)cc1 (configuration not stated)	-	-	-	1.7µM
C/C(=N\NC(=O)c1ccccc1Br)c1ccc(N2CCOCC2)cc1	-	-	-	-
Cc1ccc([N+](=O)[O-])cc1NC(=S)NC(=O)CC(C)(C)C	-	-	-	-
C=CCOc1cccc(/C=N/NC(=O)C(OC)c2ccccc2)c1 (configuration not stated)	-	.	-	13µM
COc1ccc(OCCCC(=O)N(C)CC(=O)Nc2ccccc2Cl)cc1	-	-	-	?
Cc1ccc(S(=O)(=O)N2CCN(Cc3csc(C)n3)CC2)cc1	-	-	-	-
COc1ccc(-c2ccc(C3C4C=CCC(C)C4C(=O)N3Cc3ccccc3)c(F)c2)cc1C (configuration not stated)	.	-	-	.
O=C(Nc1cccc2ncccc12)c1ccc(Cl)cc1	?	-	-	6.6µM
SMILES	Pf growth 48h	Shiga inhibitor	CHX counter	Pf growth 96h
O=C(O)c1cnn(-c2ccccc2)c1-c1ccccc1	-	-	-	.
C/C(=N/NC(=O)CNC(=O)c1ccncc1)c1ccco1	-	-	-	-
COc1ccc(CNc2ncc(-c3ccc(F)cc3)n2C)cc1OC	-	.	-	?
O=C(O)C1CCCCC1C(=O)Nc1cccc(C(=O)N2CCCCC2)c1 (configuration not stated)	-	-	-	.
COc1ccc(NC(=O)c2sc3nc(N4CCOCC4)c4c(c3c2N)CC(C(C)C)OC4)c(OC)c1 (configuration not stated)	?	-	-	?
O=C1/C(=C\c2c(NCCOCCO)nc3ccccn3c2=O)SC(=S)N1Cc1ccco1	-	.	-	?
Clc1ccc2c(c1)C(c1ccccc1Cl)=NCc1nnc(N3CCN(CCOc4ccccc4)CC3)n1-2	?	-	-	9.3µM
O=C(O)c1cccc(Cn2c(Cl)c(/C=N/NC(=O)c3ccccc3)sc2=O)c1	-	-	-	-
Cc1cc(C)n(-c2nnc(C)n2/N=C/c2cc(Br)ccc2OCc2ccccc2)n1	4.7µM	-	20	-
C(=Nc1ccc(N2CCOCC2)cc1)c1c[nH]c2ccccc12	-	89.0	41.9	-
Cc1c(C(=O)O)cccc1-c1ccc(/C=N/Nc2ccc(Br)cc2)o1	-	140	106	-
